The whole screen tested about 3,200 compounds, of which about 300 (9.4%) showed activity. The full list was thinned out, with actives kept by preference.
Tested on: A673/TR/shEF
Test: cell viability (LOESS-normalised, relative to median of negative controls) (log2 ratio); higher = more viable cells (less compound effect), active = hit call of the paper (over 3 MAD below the median)
Settings: treatment time: 72 h
In short: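 Viability of A673/TR/shEF Ewing sarcoma cells was determined by CellTiter-Glo luminescence. The cells, at 1,500 per well in 384-well plates, were grown with or without doxycycline from 24 h before compound addition to switch on EWS-FLI1 shRNA knockdown, then exposed for three days to library compounds at two or more concentrations or to DMSO controls. Signals were LOESS-corrected plate by plate, normalised to the negative-control median and log2-transformed.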

[1] = 0.103 µM, library screen: screen3, EWS-FLI1 expression: high (no doxycycline)
[2] = 0.103 µM, library screen: screen3, EWS-FLI1 expression: low (doxycycline-induced shRNA knockdown)
[3] = 0.308 µM, library screen: screen3, EWS-FLI1 expression: high (no doxycycline)
[4] = 0.308 µM, library screen: screen3, EWS-FLI1 expression: low (doxycycline-induced shRNA knockdown)
[5] = 0.926 µM, library screen: screen3, EWS-FLI1 expression: high (no doxycycline)
[6] = 0.926 µM, library screen: screen3, EWS-FLI1 expression: low (doxycycline-induced shRNA knockdown)
[7] = 2.8 µM, library screen: screen3, EWS-FLI1 expression: high (no doxycycline)
[8] = 2.8 µM, library screen: screen3, EWS-FLI1 expression: low (doxycycline-induced shRNA knockdown)
[9] = 8.3 µM, library screen: screen3, EWS-FLI1 expression: high (no doxycycline)
[10] = 8.3 µM, library screen: screen3, EWS-FLI1 expression: low (doxycycline-induced shRNA knockdown)
[11] = 25 µM, library screen: screen3, EWS-FLI1 expression: high (no doxycycline)
[12] = 25 µM, library screen: screen3, EWS-FLI1 expression: low (doxycycline-induced shRNA knockdown)
[13] = 0.25 µM, library screen: screen1, EWS-FLI1 expression: high (no doxycycline)
[14] = 0.25 µM, library screen: screen1, EWS-FLI1 expression: low (doxycycline-induced shRNA knockdown)
[15] = 2.5 µM, library screen: screen1, EWS-FLI1 expression: high (no doxycycline)
[16] = 2.5 µM, library screen: screen1, EWS-FLI1 expression: low (doxycycline-induced shRNA knockdown)
[17] = 0.25 µM, library screen: screen2, EWS-FLI1 expression: high (no doxycycline)
[18] = 0.25 µM, library screen: screen2, EWS-FLI1 expression: low (doxycycline-induced shRNA knockdown)
[19] = 2.5 µM, library screen: screen2, EWS-FLI1 expression: high (no doxycycline)
[20] = 2.5 µM, library screen: screen2, EWS-FLI1 expression: low (doxycycline-induced shRNA knockdown)

Measured: cell viability (log2)

CCC(C)n1ncn(-c2ccc(N3CCN(c4ccc(OC[C@H]5CO[C@](Cn6cncn6)(c6ccc(Cl)cc6Cl)O5)cc4)CC3)cc2)c1=O (stereo partly specified)
inactive: [1] -0.00587 | [2] -0.0322 | [3] 0.0158 | [4] 0.0366 | [5] 0.0942 | [6] 0.0808 | [7] 0.0248 | [8] 0.0437 | [9] -0.13 | [10] 0.0912 | [11] 0.0658 | [12] 0.11

COC(=O)C(O)c1ccccc1 (stereo unspecified)
inactive: [13] 0.0881 | [14] 0.0567 | [15] 0.0992 | [16] 0.015

Nc1ccc2c3c(cccc13)C(=O)NC2=O
inactive: [18] 0.0582 | [19] 0.0677 | [20] 0.123
active: [17] -0.219

COc1cc(/C=C/C=O)cc(OC)c1OC
inactive: [13] 0.0589 | [14] 0.0132 | [15] 0.0586 | [16] 0.0289

OC1C=CC(Br)C(O)C1O (stereo unspecified)
inactive: [17] 0.12 | [18] 0.141 | [19] 0.0654 | [20] 0.0803

FC(F)(F)c1ccc(/C=C/c2nc(COc3ccc(CCCCn4ccnn4)cc3)co2)cc1
active: [1] -0.325 | [3] -0.568 | [4] -0.12 | [5] -0.774 | [6] -0.153 | [7] -1.45 | [8] -0.118 | [9] -1.63 | [10] -0.193 | [11] -1.47 | [12] -0.184
inactive: [2] -0.0943

CC(=O)OC1CC[C@@]2(C)C(CC[C@H]3[C@@H]4CC=C(C(C)=O)[C@@]4(C)C(=O)C[C@@H]32)C1 (stereo partly specified)
inactive: [13] 0.0289 | [14] 0.0314 | [15] 0.141 | [16] 0.0915

COC(=O)C[C@H]1C(C)(C)[C@H](O)[C@@H]2CC3=C4CC(O)O[C@@H](c5ccoc5)[C@]4(C)CCC3[C@@]1(C)C2=O (stereo partly specified)
inactive: [13] 0.0798 | [14] 0.183 | [15] 0.141 | [16] 0.127

C[C@H](NCCc1ccc(O)cc1)[C@H](O)c1ccc(O)cc1
inactive: [1] -0.0282 | [2] 0.0403 | [13] 0.119 | [14] 0.0926 | [17] 0.11 | [18] 0.0788 | [3] 0.0762 | [4] 0.0395 | [5] 0.0419 | [6] 0.0833 | [15] 0.157 | [16] 0.125 | [19] 0.0729 | [20] -0.0642 | [7] 0.0463 | [8] 0.0441 | [9] 0.098 | [10] 0.0382 | [11] 0.0513 | [12] 0.0444

COc1ccc(CCN(C)CCc2ccc(OC)c(OC)c2)cc1OC
inactive: [17] 0.187 | [18] 0.0366 | [19] 0.198 | [20] 0.0294

COc1ccc(CCNCC(O)c2ccc(O)cc2)cc1OC (stereo unspecified)
active: [19] -0.721 | [20] -0.108
inactive: [17] 0.167 | [18] -0.0395

From the supplement of paper PMC6089552
